Data published in PubChem BioAssay AID492993 (Johns Hopkins Ion Channel Center, 2010).
Among all 4,900 compounds or so, about 200 (4.1%) were called active.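 How the source made its calls: active means thallium signal drop more than 5 SD beyond the mean of the no-compound control wells, seen in both duplicate plates; inactive means the rest.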 This excerpt belongs to a sample that is enriched for actives.

target: Inward rectifier potassium channel 2 (Mus musculus) (UniProt P35561); experiment: mouse Kir2.1 channel inhibition, confirmation, selectivity assay for KCNK9 modulator project, cell-based, HEK293, thallium flux (AID 492993); conditions: Kir2.1 cells, FluxOR thallium flux fluorescence, at 10 µM; hits give high values;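 on inhibition: signal is fluorescence rise after thallium addition divided by baseline fluorescence; plate controls were assay buffer only for no effect and full block by chlorpromazine control for full effect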
Sequence (P35561 whole entry, looked up): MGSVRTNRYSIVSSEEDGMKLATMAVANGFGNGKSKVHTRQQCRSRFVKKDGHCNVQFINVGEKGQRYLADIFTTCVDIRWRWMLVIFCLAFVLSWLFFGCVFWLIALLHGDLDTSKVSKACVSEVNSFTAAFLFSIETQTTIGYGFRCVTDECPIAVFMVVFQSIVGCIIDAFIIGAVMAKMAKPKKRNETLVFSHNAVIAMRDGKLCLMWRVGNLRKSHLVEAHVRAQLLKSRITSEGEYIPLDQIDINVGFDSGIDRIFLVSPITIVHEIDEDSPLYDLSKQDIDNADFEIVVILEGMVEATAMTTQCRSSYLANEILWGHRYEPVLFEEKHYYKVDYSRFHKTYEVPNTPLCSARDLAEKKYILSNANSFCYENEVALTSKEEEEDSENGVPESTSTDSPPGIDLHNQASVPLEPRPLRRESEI

SMILES	inhibition
CCCCCCCCCCCCn1ccc(=N)cc1	75% (active)
CC(C)(C)c1ccc(OC(=O)N2CCCCC2)cc1	inactive
CCOC(=O)C1SC2(C(F)(F)C(F)F)CC1(O)c1c(c(OC)c3occc3c1OC)O2 (stereo not given)	inactive
CCCCCCN=C(CC)c1c(O)n(CCCC)c(=O)[nH]c1=O	inactive
CC(C)(C)c1ccc(CN2C(=O)CN=C(c3ccccc3)c3ccccc32)cc1	inactive
